The nature of experiment [1]: qHTS assay to identify small molecule agonists of the peroxisome proliferator-activated receptor delta (PPARd) signaling pathway - cell viability counter screen (AID 743211). Note: nearly all actives have a fitted effect of over 55% in size. Summed up:
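Read-out: CellTiter-Glo luminescence, 30 min RT, measured in the same wells as the beta-lactamase reporter. Cells: GeneBLAzer PPAR delta UAS-bla HEK293H, 3000 cells/well, compound exposure 17 h at 37C.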
For orientation: Quantitative high-throughput screening tests each substance at several concentrations.

Experiment [2] deals with Peroxisome proliferator-activated receptor delta (Homo sapiens) (UniProt Q03181). Put plainly: qHTS assay to identify small molecule agonists of the peroxisome proliferator-activated receptor delta (PPARd) signaling pathway (AID 743212; calls by dose curve). The method, boiled down:
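Tox21 library screened in GeneBLAzer PPARd UAS-bla HEK293H cells. After compound treatment at 37 C, a FRET-based beta-lactamase substrate was applied for 2 h and fluorescence recorded.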

Experiment [3] is described as follows: qHTS assay to identify small molecule antagonists of the peroxisome proliferator-activated receptor delta (PPARd) signaling pathway - cell viability counter screen (AID 743213). Note: nearly all actives have a fitted effect of over 50% in size. Summed up:
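CellTiter-Glo was added to PPARd-bla HEK293H wells following 17 h compound treatment in the presence of 300 nM L165041. Luminescence was recorded after 30 min at room temperature.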

Experiment [4] has as its target Peroxisome proliferator-activated receptor delta (Homo sapiens) (UniProt Q03181). Put plainly: qHTS assay to identify small molecule antagonists of the peroxisome proliferator-activated receptor delta (PPARd) signaling pathway (AID 743215; active = well fitted inhibition curve with a large enough effect in the signal ratio in the repeat runs, not every such curve was filed as active; the % refers to the signal ratio;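 note: cells stimulated with agonist L165041 at 300 nM final during compound exposure; series mostly up to about 62 µM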). Summed up:
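Here, a reporter line (HEK293H, beta-lactamase under a UAS) measures PPARd signaling. Compounds are tested against agonist L165041 at 300 nM final concentration over 17 h at 37 C, with fluorescence read after substrate.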

Experiment [5] deals with Bile acid receptor (Homo sapiens) (UniProt Q96RI1). Nature of the experiment: qHTS assay to identify small molecule antagonists of the farnesoid-X-receptor (FXR) signaling pathway (AID 743217; active = well fitted inhibition curve with a large enough effect in the signal ratio in the repeat runs, not every such curve was filed as active; the % refers to the signal ratio). The method, boiled down: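 Test compounds are pin-transferred onto FXR-bla HEK 293T cells, then chenodeoxycholic acid is added at 50 uM final. After 16 h at 37 °C, LiveBLAzer B/G substrate is applied for 2 h at room temperature and fluorescence read.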
Chain of Bile acid receptor (Homo sapiens) (Q96RI1 whole entry, looked up): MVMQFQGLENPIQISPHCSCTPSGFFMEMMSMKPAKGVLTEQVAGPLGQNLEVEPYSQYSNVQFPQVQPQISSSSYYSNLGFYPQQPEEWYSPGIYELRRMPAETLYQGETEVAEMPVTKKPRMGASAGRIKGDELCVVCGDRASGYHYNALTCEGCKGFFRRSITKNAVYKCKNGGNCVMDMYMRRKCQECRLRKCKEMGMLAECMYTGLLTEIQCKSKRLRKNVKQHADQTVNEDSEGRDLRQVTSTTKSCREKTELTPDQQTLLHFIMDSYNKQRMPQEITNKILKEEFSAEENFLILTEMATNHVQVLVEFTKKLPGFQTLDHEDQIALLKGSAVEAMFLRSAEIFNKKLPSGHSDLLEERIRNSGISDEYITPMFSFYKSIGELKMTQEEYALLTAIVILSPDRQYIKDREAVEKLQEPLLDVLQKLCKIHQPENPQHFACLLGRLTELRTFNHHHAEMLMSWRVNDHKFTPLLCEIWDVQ

The nature of experiment [6]: qHTS assay to identify small molecule agonists of the farnesoid-X-receptor (FXR) signaling pathway - cell viability counter screen (AID 743218). Note: nearly all actives have a fitted effect of over 45% in size. The method, boiled down: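 Quantitative HTS counter screen measuring ATP-based viability via CellTiter-Glo luminescence in HEK 293T cells carrying a UAS-driven beta-lactamase reporter, after 16 h compound exposure at 37 C.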

Experiment [7] deals with Bile acid receptor (Homo sapiens) (UniProt Q96RI1). Nature of the experiment: qHTS assay to identify small molecule agonists of the farnesoid-X-receptor (FXR) signaling pathway (AID 743220; active = well fitted activation curve with a large enough effect in the signal ratio in the repeat runs, not every such curve was filed as active; the % refers to the signal ratio). The method, boiled down: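 FXR-UAS-bla HEK 293T cells carrying a UAS-driven beta-lactamase reporter were plated for 5 h at 37C/5% CO2, then exposed to DMSO-dissolved Tox21 10K compounds for 16 h at 37C. A LiveBLAzer B/G FRET substrate was loaded for 2 h at room temperature before fluorescence reading.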

Experiment [8] can be described thus: qHTS assay to identify small molecule antagonists of the farnesoid-X-receptor (FXR) signaling pathway - cell viability counter screen (AID 743221; active = well fitted cell-killing curve with a large enough effect in the repeat runs, not every such curve was filed as active; note: nearly all actives have a fitted effect of over 50% in size). The method, boiled down: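 HEK 293T FXR-bla cells, 5 h pre-incubation; compound + CDCA 50 uM final, 16 h, 37 C; beta-lactamase FRET read first, then CellTiter-Glo luminescence, 30 min RT.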
The nature of experiment [9]: qHTS assay to identify small molecule agonists of the NFkB signaling pathway - cell viability counter screen (AID 1159515; calls by dose curve; note: series mostly up to about 61 µM; nearly all actives have a fitted effect of over 55% in size). The method, boiled down:
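Tox21 library compounds were tested for cytotoxicity against NFkB-bla ME-180 cells during a 5 hr exposure at 37 C. CellTiter-Glo luminescence served as the viability read-out.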

A short description of experiment [10]: qHTS assay to identify small molecule agonists of the endoplasmic reticulum stress response signaling pathway (AID 1159516; active = well fitted activation curve with a large enough effect in the signal ratio in the repeat runs, not every such curve was filed as active; the % refers to the signal ratio). Summed up:
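Fluorescence at 460 and 530 nm (405 nm excitation) reports beta-lactamase from an ER stress response element in HeLa cells treated 5 hr at 37 C.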

Experiment [11] in a line: qHTS assay to identify small molecule agonists of the endoplasmic reticulum stress response signaling pathway - cell viability counter screen (AID 1159517; calls by dose curve; note: series mostly up to about 61 µM; nearly all actives have a fitted effect of over 50% in size). The method, boiled down:
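In parallel with the ESRE reporter read, cytotoxicity was scored by CellTiter-Glo luminescence (30 min, room temperature) on HeLa ESRE-bla cells dosed for 5 hr.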

Experiment [12] in a line: qHTS assay to identify small molecule antagonists of the retinoid-related orphan receptor gamma (ROR-gamma) signaling pathway - cell viability counter screen (AID 1159520). Note: nearly all actives have a fitted effect of over 50% in size. Summed up:
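Tet-on ROR gamma CHO cells were given compounds for 2 hr, then doxycycline hyclate at 1 uM final, and incubated 16 hr at 37 C. Viability was measured as ATP content by CellTiter-Glo luminescence.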

The target of experiment [13] is Nuclear receptor ROR-gamma (Homo sapiens) (UniProt P51449). Nature of the experiment: qHTS assay to identify small molecule antagonists of the retinoid-related orphan receptor gamma (ROR-gamma) signaling pathway (AID 1159521; note: nearly all actives have a fitted effect of over 50% in size; note: potency is the fitted concentration of half-maximal effect). Summed up:
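Luminescence readout (ONE-Glo, 30 min RT) after 16 h doxycycline induction; loss of signal scored as antagonism. CHO cells with TET-inducible RORγ and RORE-LUC reporter; compounds added 2 h before 1 uM final doxycycline.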

Experiment [14] in a line: qHTS assay to identify small molecule agonists of the AP-1 signaling pathway - cell viability counter screen (AID 1159525; calls by dose curve; note: nearly all actives have a fitted effect of over 55% in size). Summed up:
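Same-well cytotoxicity counter screen of the Tox21 10K library in ME-180 cells. The readout is ATP-dependent luminescence after 5 h compound treatment. Data are normalised to DMSO and tetra n-octyl ammonium bromide controls.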

A short description of experiment [15]: qHTS assay to identify small molecule agonists of the AP-1 signaling pathway (AID 1159526; calls by dose curve).
For experiment [16], the target named is Retinoic acid receptor RXR-alpha (Homo sapiens) (UniProt P19793). Nature of the experiment: qHTS assay to identify small molecule agonists of the RXR signaling pathway (AID 1159527; calls by dose curve; note: nearly all actives have a fitted effect of over 35% in size). Summed up:
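Agonist mode; 9-cis retinoic acid positive control. HEK 293T UAS-bla reporter cells, 2% charcoal-stripped FBS, 16 hr compound exposure at 37 C/5% CO2. LiveBLAzer B/G FRET substrate 2 hr RT; ex 405, em 460/530 nm.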

Experiment [17] deals with Vitamin D3 receptor (Homo sapiens) (UniProt P11473). Put plainly: qHTS assay to identify small molecule antagonists of the vitamin D receptor (VDR) signaling pathway (AID 743223; active = well fitted inhibition curve with a large enough effect in the signal ratio in the repeat runs, not every such curve was filed as active; the % refers to the signal ratio). Summed up: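 Beta-lactamase reporter read-out: FRET substrate fluorescence after 2 h at room temperature, following 16 h exposure of VDR-bla cells to test compound plus 3 nM (final) 1alpha,25-dihydroxyvitamin D3 agonist at 37C.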
Chain of Vitamin D3 receptor (Homo sapiens) (P11473 whole entry, looked up): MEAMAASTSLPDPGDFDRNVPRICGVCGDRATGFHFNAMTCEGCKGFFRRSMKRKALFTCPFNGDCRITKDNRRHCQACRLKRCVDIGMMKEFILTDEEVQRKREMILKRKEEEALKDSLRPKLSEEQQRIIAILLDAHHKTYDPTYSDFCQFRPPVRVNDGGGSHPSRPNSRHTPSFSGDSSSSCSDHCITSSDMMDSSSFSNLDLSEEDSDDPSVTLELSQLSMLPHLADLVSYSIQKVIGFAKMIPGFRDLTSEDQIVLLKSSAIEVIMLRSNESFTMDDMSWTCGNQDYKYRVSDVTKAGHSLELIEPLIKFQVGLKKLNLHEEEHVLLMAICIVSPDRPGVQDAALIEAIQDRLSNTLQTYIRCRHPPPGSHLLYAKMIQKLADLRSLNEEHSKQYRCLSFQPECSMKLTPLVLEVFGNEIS

A short description of experiment [18]: qHTS assay to identify small molecule agonists of the vitamin D receptor (VDR) signaling pathway - cell viability counter screen (AID 743224). The method, boiled down: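 CellTiter-Glo viability readout on VDR-bla cells, measured after 16 h of compound treatment at 37C in the same wells.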
Experiment [19] in a line: qHTS assay to identify small molecule antagonists of the vitamin D receptor (VDR) signaling pathway - cell viability counter screen (AID 743225). Note: nearly all actives have a fitted effect of over 50% in size. Summed up: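 Viability counter screen run in the same wells as the beta-lactamase reporter assay: HEK 293T VDR-UAS-bla cells, 16 h compound exposure at 37C with 3 nM (final) 1-alpha,25-dihydroxyvitamin D3. CellTiter-Glo luminescence, 30 min, room temperature.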

In experiment [20] the target is Vitamin D3 receptor (Homo sapiens) (UniProt P11473). Nature of the experiment: qHTS assay to identify small molecule agonists of the vitamin D receptor (VDR) signaling pathway (AID 743222; calls by dose curve). Summed up:
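Tox21 cell reporter format: VDR-bla line, 16 h compound exposure in 5% CO2 at 37C, then fluorescence intensity after 2 h with LiveBLAzer B/G FRET substrate.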

Records with an inconclusive call do not appear. Calls of active or inactive are those of the source. Unless noted, calls come from the whole dose curve; as a rule, active = well fitted curve in the direction sought with a large enough effect in the repeat runs; inconclusive = weak or mixed curves; inactive = no such curve, though single readings can be large; an effect the other way counts as inactive or inconclusive.

Chain of Peroxisome proliferator-activated receptor delta (Homo sapiens) (Q03181 whole entry, looked up): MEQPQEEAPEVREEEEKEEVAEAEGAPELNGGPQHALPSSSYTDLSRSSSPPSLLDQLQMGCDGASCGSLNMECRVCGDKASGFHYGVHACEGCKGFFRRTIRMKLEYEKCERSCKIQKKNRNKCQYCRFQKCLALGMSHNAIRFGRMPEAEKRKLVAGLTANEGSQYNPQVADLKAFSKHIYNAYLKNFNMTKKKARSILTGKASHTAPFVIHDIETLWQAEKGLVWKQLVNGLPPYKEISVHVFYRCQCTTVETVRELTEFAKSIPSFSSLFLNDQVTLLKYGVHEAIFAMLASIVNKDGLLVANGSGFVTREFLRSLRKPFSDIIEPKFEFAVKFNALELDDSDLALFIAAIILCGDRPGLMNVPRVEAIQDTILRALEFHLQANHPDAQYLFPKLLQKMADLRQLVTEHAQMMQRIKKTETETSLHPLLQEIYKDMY
Chain of Retinoic acid receptor RXR-alpha (Homo sapiens) (P19793 whole entry, looked up): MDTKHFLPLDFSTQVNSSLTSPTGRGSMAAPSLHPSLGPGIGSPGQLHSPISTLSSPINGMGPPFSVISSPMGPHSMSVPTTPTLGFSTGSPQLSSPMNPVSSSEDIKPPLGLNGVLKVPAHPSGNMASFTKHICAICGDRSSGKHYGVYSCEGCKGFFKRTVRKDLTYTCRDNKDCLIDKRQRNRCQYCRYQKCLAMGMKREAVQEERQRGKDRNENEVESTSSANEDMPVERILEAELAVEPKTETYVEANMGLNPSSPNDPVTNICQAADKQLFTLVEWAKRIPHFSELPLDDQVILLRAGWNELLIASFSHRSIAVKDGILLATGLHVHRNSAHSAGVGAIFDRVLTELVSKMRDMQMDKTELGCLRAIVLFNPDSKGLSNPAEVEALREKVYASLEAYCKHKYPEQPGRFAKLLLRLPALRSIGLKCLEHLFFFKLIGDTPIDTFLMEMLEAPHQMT

On to `O=c1[nH]cnc2ccccc12`, for which the Potency result in [1], in [3], in experiment [6], in experiment [8], in experiment [9] and in experiment [10] was “inactive” in each case. Further, the Potency result in experiment [12], in experiment [13], in experiment [14], in experiment [15] and in experiment [16] was “inactive” each time. In addition, the outcome in experiment [2], in experiment [4], in experiment [5], in experiment [7] and in experiment [11] was inactive.
As for `OCCC1CCCCN1` (configuration not stated), the Potency result in experiment [1], in experiment [3], in experiment [6], in [17], in experiment [18] and in [19] was “inactive” in each case. In addition, the Potency entry in experiment [9], in experiment [10], in experiment [12], in experiment [13], in [14] and in experiment [15] was “inactive” in each case. Moreover, the compound was called inactive in experiment [2], in [5], in experiment [7] and in experiment [11].
In the case of `Cc1nc2ccccc2n1Cc1ccc(Cl)cc1`, the Potency entry in experiment [1], in experiment [9], in experiment [10], in [12], in experiment [14] and in [15] was “inactive” each time. Moreover, the outcome in experiment [11] was inactive. Moreover, the Potency in experiment [13] was 2660 nM (active).
As for `O=C(Cl)c1ccc([N+](=O)[O-])cc1`, the Potency result in [1], in experiment [3], in experiment [6], in [8], in experiment [18] and in [9] was “inactive” throughout. Besides, the Potency result in [10], in experiment [12], in [13], in [14], in experiment [15] and in experiment [16] was “inactive” in each case. For the same compound, the result in [2] and in experiment [11] was inactive.
Regarding `CCC(C)N(C)C(=O)c1cc2ccccc2c(-c2ccccc2Cl)n1` (configuration not stated), the Potency result in experiment [1], in experiment [3], in [6], in [8], in experiment [18] and in experiment [19] was “inactive” in each case. The Potency entry in [9], in [10], in experiment [12], in experiment [13], in [14] and in experiment [15] was “inactive” each time. In addition, the result in [2], in experiment [4] and in experiment [11] was inactive.
Regarding `CC(C)CC=O`, the Potency entry in experiment [1], in [3], in experiment [6], in experiment [8], in [18] and in experiment [9] was “inactive” each time. The Potency entry in experiment [10], in [12], in experiment [13], in experiment [14] and in experiment [15] was “inactive” in each case. For the same compound, the call in [2], in experiment [5], in experiment [7], in experiment [20] and in experiment [11] was inactive.
With `N#CCCNCCC#N`, the Potency entry in experiment [1], in experiment [3], in experiment [6], in [8], in experiment [18] and in [19] was “inactive” each time. The Potency result in experiment [9], in experiment [10], in experiment [12], in experiment [13], in [14] and in [15] was “inactive” in each case. Also, the outcome in experiment [2], in experiment [20] and in experiment [11] was inactive.
As for `COC(=O)C(C)=O`, the Potency result in experiment [1], in experiment [3], in experiment [6], in experiment [8], in experiment [17] and in experiment [18] was “inactive” in each case. Further, the Potency result in [19], in experiment [9], in experiment [10], in experiment [12], in experiment [13] and in [14] was “inactive” each time. The Potency entry in [15] and in [16] was “inactive” each time. Also, the compound was classed as inactive in [2], in experiment [20] and in experiment [11].
For the compound `CC(O)C1CCCCC1` (configuration not stated), the Potency result in experiment [1], in experiment [3], in experiment [6], in experiment [8], in [18] and in [9] was “inactive” in each case. In addition, the Potency entry in experiment [10], in experiment [12], in experiment [13], in [14] and in experiment [15] was “inactive” in each case. The compound was classed as inactive in experiment [2], in [4], in experiment [20] and in experiment [11].

These data come from PubChem BioAssay (Tox21).
